From PubChem BioAssay (EPA / NIEHS)
Inconclusive results are not listed. Calls of active or inactive are those of the source. Rule for the calls: active = hit-call score of the fitted dose curve at least 0.9, where 1 is the maximum; inconclusive = response in the unintended direction; inactive = score below 0.9. Peptide text beside a SMILES is read from it.

Experiments:
[1] = target: human Peroxisome Proliferator-activated Receptor alpha (PPARa), PPARA (gene 5465) (UniProt Q07869); assay: ATG_PPARa_TRANS: Attagene TRANS-FACTORIAL HepG2 Assay for human Peroxisome Proliferator-activated Receptor alpha (PPARa) (AID 2283001);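 for AC50: potency for gain of reporter signal over DMSO so agonist or activator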
Method in brief: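 Cells (HepG2) are transfected with multiple reporter transcription units, exposed to chemical for 24 h, then total RNA is reverse-transcribed and amplified. Labelled products are quantified by capillary electrophoresis; induction is referenced to DMSO.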

[2] = target: Peroxisome proliferator-activated receptor gamma (Homo sapiens) (UniProt P37231); assay: ATG_PPARg_TRANS: Attagene TRANS-FACTORIAL HepG2 Assay for human Peroxisome Proliferator-activated Receptor-gamma (PPARg) (AID 2283007)
Method in brief: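 After 24 h of chemical exposure, transfected HepG2 cells carrying PPARγ-Gal4 chimera reporter constructs are lysed for RNA. Reporter transcripts are measured by RT-PCR and capillary electrophoresis with fluorescent labelling, and gain of signal is fitted versus DMSO.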

[3] = target: Nuclear receptor subfamily 1 group I member 2 (Homo sapiens) (UniProt O75469); assay: ATG_PXR_TRANS: Attagene TRANS-FACTORIAL HepG2 Assay for human Pregnane X Receptor (PXR) (AID 2283008)
Method in brief: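 Trans-factorial format: exogenous NR-Gal4 fusion activity, not endogenous factor, in transfected human HepG2 liver cells. After 24 h dosing, RNA isolated, reverse-transcribed, amplified and resolved by capillary electrophoresis; induction scored versus DMSO.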

[4] = target: human RAR-related Orphan Receptor gamma (RORg), RORC (gene 6097) (UniProt P51449); assay: ATG_RORg_TRANS: Attagene TRANS-FACTORIAL HepG2 Assay for human RAR-related Orphan Receptor gamma (RORg) (AID 2283011)
Method in brief: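 Readout: reporter transcript induction (RT-PCR, fluorescent primer extension, capillary electrophoresis) after 24 h compound exposure of transiently transfected HepG2 cells carrying a RORg-Gal4 chimera and GAL4-UAS reporters; DMSO served as baseline, with increasing signal fitted.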

[5] = target: human Retinoid X Receptor beta (RXRb), RXRB (gene 6257) (UniProt P28702); assay: ATG_RXRb_TRANS: Attagene TRANS-FACTORIAL HepG2 Assay for human Retinoid X Receptor beta (RXRb) (AID 2283013)
Method in brief: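 Readout is reporter transcript induction after 24 h dosing. It is measured by RT-PCR of total RNA followed by fluorescent capillary electrophoresis. HepG2 liver cells carry transfected multiple reporter units driven by an exogenous RXRb-Gal4 fusion; activity is relative to DMSO.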

[6] = target: human Peroxisome Proliferator-activated Receptor delta (PPARd), PPARD (gene 5467) (UniProt Q03181); assay: ATG_PPARd_TRANS: Attagene TRANS-FACTORIAL HepG2 Assay for human Peroxisome Proliferator-activated Receptor delta (PPARd) (AID 2283002)
Method in brief: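 HepG2 cells transiently transfected with multiplexed GAL4-UAS reporter units and exogenous chimeric NR-Gal4 proteins; 24 h compound exposure. Reporter mRNA measured by RT-PCR, 6-FAM labelling, HpaI digestion and capillary electrophoresis; gain of signal versus DMSO.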

[7] = target: human Retinoic Acid Receptor beta (RARb), RARB (gene 5915) (UniProt P10826); assay: ATG_RARb_TRANS: Attagene TRANS-FACTORIAL HepG2 Assay for human Retinoic Acid Receptor beta (AID 2283004)
Method in brief: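 HepG2 cells transiently transfected with multiplexed GAL4-UAS reporter units expressing chimeric NR–Gal4 fusions; 24 h compound exposure. Reporter mRNA quantified by RT-PCR, 6-FAM labelling, HpaI digestion and capillary electrophoresis; gain-of-signal fitted against DMSO baseline.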

[8] = target: Retinoic acid receptor alpha (Homo sapiens) (UniProt P10276); assay: ATG_RARa_TRANS: Attagene TRANS-FACTORIAL HepG2 Assay for human Retinoic Acid Receptor alpha (RARa) (AID 2283005)
Method in brief: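 HepG2 cells transiently transfected with multiple reporter units expressing chimeric RARα-GAL4 fusion, with GAL4-UAS-driven reporters. After 24 h compound exposure, reporter mRNA induction quantified by RT-PCR and capillary electrophoresis with fluorescent labeling; gain-of-signal fitted relative to DMSO control.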

[9] = target: human Retinoic Acid Receptor gamma (RARg), RARG (gene 5916) (UniProt P13631); assay: ATG_RARg_TRANS: Attagene TRANS-FACTORIAL HepG2 Assay for human Retinoic Acid Receptor gamma (RARg) (AID 2283009)
Method in brief: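 Transactivation of exogenous RARg-Gal4 fusion measured as reporter transcript induction after 24 h in transfected HepG2 cells. RNA reverse-transcribed, amplified, fluorescently labeled and resolved by capillary electrophoresis; increase relative to DMSO.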

[10] = target: human RAR-related Orphan Receptor beta (RORb), RORB (gene 6096) (UniProt Q92753); assay: ATG_RORb_TRANS: Attagene TRANS-FACTORIAL HepG2 Assay for human RAR-related Orphan Receptor beta (RORb) (AID 2283010)
Method in brief: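 Read-out is reporter mRNA induction, quantified by RT-PCR with fluorescent capillary electrophoresis, 24 h post-dose in transiently transfected HepG2 expressing exogenous NR-Gal4 chimera. Activity fitted upward versus DMSO.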

[11] = target: Retinoic acid receptor RXR-alpha (Homo sapiens) (UniProt P19793); assay: ATG_RXRa_TRANS: Attagene TRANS-FACTORIAL HepG2 Assay for human Retinoid X Receptor alpha (RXRa) (AID 2283012)
Method in brief: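 TRANS format reporting activity of exogenous RXRa-Gal4 chimera in transiently transfected HepG2, 24 h exposure. Reporter transcripts quantified by RT-PCR with capillary electrophoresis, with gain of signal scored relative to DMSO.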

[12] = target: human Thyroid Receptor alpha (THRa1), THRA (gene 7067) (UniProt P10827); assay: ATG_THRa1_TRANS: Attagene TRANS-FACTORIAL HepG2 Assay for human Thyroid Receptor alpha (THRa1) (AID 2283014)
Method in brief: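 HepG2 cells transiently transfected with multiplexed GAL4-UAS reporter units for exogenous chimeric THRa1-Gal4; reporter mRNA measured 24 h after dosing by RT-PCR, 6-FAM labelling, HpaI digestion and capillary electrophoresis. Gain-of-signal fitted versus DMSO baseline.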

Measured: AC50

Retinoic acid receptor RXR-alpha (Homo sapiens), sequence (P19793 whole entry, looked up, the tested form may be a part): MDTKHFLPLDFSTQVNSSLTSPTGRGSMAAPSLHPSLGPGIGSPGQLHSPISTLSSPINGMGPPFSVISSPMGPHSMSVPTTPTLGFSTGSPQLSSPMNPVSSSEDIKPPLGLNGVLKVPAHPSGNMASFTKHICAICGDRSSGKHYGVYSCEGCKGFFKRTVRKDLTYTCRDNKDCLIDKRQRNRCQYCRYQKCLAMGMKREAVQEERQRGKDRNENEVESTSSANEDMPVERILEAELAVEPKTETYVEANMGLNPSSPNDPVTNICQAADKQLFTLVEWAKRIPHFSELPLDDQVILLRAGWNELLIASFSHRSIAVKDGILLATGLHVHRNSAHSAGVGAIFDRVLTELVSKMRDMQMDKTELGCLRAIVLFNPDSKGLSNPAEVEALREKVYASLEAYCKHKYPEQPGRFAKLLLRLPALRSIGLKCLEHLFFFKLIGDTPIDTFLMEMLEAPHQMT
Peroxisome proliferator-activated receptor gamma (Homo sapiens), sequence (P37231 whole entry, looked up, the tested form may be a part): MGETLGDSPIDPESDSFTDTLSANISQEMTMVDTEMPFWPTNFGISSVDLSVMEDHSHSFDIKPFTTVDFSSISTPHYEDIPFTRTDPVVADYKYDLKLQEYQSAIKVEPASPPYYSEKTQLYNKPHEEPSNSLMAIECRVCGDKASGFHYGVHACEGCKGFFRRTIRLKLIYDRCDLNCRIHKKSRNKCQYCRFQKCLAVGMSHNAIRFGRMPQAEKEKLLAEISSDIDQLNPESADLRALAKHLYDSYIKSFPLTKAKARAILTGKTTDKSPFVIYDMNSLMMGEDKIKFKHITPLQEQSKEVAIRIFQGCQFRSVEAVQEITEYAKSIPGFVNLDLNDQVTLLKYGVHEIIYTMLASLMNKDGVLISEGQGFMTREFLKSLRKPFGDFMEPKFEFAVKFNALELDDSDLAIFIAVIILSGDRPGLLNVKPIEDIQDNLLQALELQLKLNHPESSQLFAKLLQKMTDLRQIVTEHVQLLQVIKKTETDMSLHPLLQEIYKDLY
human Retinoic Acid Receptor gamma (RARg), RARG (gene 5916), sequence (P13631 whole entry, looked up, the tested form may be a part): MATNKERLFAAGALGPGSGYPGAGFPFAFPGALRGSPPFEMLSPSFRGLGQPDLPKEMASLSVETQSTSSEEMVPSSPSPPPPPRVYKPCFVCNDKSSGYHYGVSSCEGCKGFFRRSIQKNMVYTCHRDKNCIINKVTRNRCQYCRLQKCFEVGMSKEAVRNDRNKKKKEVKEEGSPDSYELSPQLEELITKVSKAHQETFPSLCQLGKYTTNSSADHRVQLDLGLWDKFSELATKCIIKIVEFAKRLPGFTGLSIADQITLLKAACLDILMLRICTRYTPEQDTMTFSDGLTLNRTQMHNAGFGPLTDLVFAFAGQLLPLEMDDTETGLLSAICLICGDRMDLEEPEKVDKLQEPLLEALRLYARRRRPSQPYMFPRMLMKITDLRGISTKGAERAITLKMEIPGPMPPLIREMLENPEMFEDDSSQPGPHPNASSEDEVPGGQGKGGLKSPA
human Peroxisome Proliferator-activated Receptor alpha (PPARa), PPARA (gene 5465), sequence (Q07869 whole entry, looked up): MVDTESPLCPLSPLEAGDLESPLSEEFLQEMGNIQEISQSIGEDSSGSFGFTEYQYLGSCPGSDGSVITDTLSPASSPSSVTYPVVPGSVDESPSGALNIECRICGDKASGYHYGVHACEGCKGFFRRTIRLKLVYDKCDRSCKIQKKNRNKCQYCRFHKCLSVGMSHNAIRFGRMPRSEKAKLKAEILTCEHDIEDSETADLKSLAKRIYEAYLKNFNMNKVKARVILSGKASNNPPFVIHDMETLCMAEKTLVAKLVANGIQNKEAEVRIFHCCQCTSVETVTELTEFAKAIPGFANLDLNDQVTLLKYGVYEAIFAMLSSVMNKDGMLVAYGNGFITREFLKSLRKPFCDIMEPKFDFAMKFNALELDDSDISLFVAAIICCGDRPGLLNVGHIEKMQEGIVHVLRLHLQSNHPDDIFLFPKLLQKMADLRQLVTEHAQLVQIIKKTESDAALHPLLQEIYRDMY
Retinoic acid receptor alpha (Homo sapiens), sequence (P10276 whole entry, looked up, the tested form may be a part): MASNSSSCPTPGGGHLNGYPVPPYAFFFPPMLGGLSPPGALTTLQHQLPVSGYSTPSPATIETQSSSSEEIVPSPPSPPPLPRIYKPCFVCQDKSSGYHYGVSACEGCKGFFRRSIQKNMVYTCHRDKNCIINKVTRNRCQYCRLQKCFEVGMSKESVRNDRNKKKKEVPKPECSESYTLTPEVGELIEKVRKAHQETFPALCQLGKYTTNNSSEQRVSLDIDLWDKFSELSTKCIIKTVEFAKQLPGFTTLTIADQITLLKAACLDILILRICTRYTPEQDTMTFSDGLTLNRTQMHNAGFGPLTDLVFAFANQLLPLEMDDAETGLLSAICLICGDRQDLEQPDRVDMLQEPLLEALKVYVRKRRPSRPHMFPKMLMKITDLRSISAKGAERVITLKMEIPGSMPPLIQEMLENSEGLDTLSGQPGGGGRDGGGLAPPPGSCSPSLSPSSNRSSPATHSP
human Thyroid Receptor alpha (THRa1), THRA (gene 7067), sequence (P10827 whole entry, looked up, the tested form may be a part): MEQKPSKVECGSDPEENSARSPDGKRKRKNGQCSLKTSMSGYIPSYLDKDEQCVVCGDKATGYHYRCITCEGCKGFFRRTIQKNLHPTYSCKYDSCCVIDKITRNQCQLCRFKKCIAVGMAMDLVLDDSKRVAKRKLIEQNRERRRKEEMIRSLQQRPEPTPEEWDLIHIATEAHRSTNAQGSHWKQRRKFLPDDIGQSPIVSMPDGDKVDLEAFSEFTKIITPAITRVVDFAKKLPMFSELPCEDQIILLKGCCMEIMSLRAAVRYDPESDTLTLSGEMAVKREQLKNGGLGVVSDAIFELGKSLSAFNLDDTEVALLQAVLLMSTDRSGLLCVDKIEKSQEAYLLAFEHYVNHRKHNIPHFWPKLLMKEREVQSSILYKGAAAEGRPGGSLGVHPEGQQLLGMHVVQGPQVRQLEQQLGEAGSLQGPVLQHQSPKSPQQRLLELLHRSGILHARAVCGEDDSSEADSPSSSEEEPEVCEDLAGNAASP
human Retinoic Acid Receptor beta (RARb), RARB (gene 5915), sequence (P10826 whole entry, looked up, the tested form may be a part): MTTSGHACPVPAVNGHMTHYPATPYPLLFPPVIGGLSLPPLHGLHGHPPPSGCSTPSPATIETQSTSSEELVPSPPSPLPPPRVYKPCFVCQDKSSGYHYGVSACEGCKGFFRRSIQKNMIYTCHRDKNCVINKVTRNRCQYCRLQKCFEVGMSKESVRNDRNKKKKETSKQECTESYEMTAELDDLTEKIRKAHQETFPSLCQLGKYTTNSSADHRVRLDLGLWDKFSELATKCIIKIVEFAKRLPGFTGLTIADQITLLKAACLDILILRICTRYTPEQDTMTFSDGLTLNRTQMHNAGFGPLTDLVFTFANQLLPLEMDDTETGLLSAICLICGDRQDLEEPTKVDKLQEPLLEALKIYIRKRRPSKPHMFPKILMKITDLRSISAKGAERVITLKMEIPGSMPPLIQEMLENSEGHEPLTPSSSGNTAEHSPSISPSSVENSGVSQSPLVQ
human RAR-related Orphan Receptor gamma (RORg), RORC (gene 6097), sequence (P51449 whole entry, looked up, the tested form may be a part): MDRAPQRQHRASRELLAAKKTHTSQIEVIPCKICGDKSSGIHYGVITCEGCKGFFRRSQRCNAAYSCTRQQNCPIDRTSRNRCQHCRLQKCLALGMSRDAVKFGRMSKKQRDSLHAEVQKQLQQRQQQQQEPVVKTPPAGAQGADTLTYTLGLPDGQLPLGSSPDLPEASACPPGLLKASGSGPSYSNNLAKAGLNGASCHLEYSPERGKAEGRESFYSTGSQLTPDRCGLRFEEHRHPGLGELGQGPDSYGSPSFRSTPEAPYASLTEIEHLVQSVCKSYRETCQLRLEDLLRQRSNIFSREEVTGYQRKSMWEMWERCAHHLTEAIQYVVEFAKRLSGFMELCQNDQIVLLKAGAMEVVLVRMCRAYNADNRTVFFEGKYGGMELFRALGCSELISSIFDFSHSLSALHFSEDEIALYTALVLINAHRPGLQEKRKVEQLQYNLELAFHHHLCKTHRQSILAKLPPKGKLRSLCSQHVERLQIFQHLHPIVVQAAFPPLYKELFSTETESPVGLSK
Nuclear receptor subfamily 1 group I member 2 (Homo sapiens), sequence (O75469 whole entry, looked up, the tested form may be a part): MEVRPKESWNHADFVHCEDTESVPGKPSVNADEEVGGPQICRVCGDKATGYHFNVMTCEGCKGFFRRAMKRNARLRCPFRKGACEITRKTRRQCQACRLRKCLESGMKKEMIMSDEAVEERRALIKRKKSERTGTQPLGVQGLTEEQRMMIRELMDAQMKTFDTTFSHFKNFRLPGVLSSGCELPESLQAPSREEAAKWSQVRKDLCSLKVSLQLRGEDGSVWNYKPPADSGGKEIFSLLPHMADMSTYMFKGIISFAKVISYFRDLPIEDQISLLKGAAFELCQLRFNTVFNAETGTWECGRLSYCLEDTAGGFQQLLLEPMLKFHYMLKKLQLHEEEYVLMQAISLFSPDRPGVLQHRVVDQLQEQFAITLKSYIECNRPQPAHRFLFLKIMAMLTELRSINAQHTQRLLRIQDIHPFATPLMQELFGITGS
human Retinoid X Receptor beta (RXRb), RXRB (gene 6257), sequence (P28702 whole entry, looked up, the tested form may be a part): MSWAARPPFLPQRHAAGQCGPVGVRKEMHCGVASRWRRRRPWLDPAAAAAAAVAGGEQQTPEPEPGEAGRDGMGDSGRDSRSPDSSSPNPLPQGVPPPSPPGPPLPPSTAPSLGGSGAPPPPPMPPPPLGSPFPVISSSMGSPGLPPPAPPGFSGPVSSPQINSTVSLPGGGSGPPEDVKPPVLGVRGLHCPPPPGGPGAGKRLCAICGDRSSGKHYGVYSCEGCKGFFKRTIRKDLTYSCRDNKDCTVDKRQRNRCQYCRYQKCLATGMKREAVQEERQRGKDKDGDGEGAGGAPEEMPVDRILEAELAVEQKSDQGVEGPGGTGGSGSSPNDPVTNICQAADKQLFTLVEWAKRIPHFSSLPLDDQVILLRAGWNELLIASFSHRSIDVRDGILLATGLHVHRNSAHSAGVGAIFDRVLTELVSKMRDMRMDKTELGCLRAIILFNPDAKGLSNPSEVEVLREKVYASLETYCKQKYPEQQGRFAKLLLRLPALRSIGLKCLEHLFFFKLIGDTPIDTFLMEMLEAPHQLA

O=C1CCCN1C1CCCCC1
inactive: [1] | [2] | [3] | [4] | [5]

COC(=O)[C@H](Cc1ccccc1)NC(=O)[C@@H](N)CC(=O)O (H-Asp-Phe-OMe)
inactive: [6] | [7] | [8] | [2] | [3] | [9] | [10]

O=S(=O)(O)c1ccc(N=Nc2c(O)ccc3ccccc23)cc1
not listed: [3] | [6] | [10] | [12]
inactive: all other assays above

O=C(OCc1ccccc1)c1ccc(O)cc1
active: [2] 49.9 µM | [3] 63.2 µM
inactive: [1] | [11] | [5]

CC(=O)OCC=C(C)C
inactive: [1] | [8] | [2] | [3] | [11] | [5] | [12]

O=C1CCCCC1C1CCCCC1 (centres undefined)
active: [3] 41.2 µM
not listed: [4] | [6] | [12]
inactive: all other assays above

CCc1cccc(C)c1N
not listed: [3] | [6] | [10] | [12]
inactive: all other assays above

CN(C)Cc1cc(CN(C)C)c(O)c(CN(C)C)c1
inactive: [1] | [7] | [2] | [3] | [12]

CCCc1ccc(O)c(OC)c1
active: [2] 57.2 µM
not listed: [6] | [7] | [8] | [12]
inactive: all other assays above

Nc1ccc(C(=O)OCCCOC(=O)c2ccc(N)cc2)cc1
inactive: [1] | [12]
active: [2] 33.4 µM | [3] 19.6 µM

C=C(C)C(=O)OCCOC(=O)C(=C)C
active: [2] 62.2 µM
not listed: [1] | [4] | [12]
inactive: all other assays above

CC1C(C)(C)C2=C(C(=O)CCC2)C1(C)C (centres undefined)
active: [5] 87.6 µM
not listed: [3] | [4] | [6] | [12]
inactive: all other assays above

C=C[Si](OCCOC)(OCCOC)OCCOC
inactive: [1] | [7] | [3] | [11] | [12]

COc1ccc(-c2coc3cc(O)cc(O)c3c2=O)cc1
inactive: [7] | [8] | [9] | [11] | [12]
active: [1] 7.31 µM | [2] 27.1 µM | [3] 26.6 µM

Cc1c(C(=O)c2c[nH]n(C)c2=O)ccc(S(C)(=O)=O)c1C1=NOCC1
inactive: [1] | [8] | [3] | [10]

CCCCCCCC(=O)OCC(COC(=O)CCCCCCC)OC(=O)CCCCCCC
inactive: [1] | [2] | [10] | [12]

C=C(C)[C@@H]1CC=C(C)CC1
inactive: [1] | [8] | [10] | [4] | [5]

C=CCCCCCCCCOC(C)=O
inactive: [1] | [2] | [3] | [4] | [11] | [5] | [12]

O=C(O[C@@H]1Cc2c(O)cc(O)cc2O[C@@H]1c1cc(O)c(O)c(O)c1)c1cc(O)c(O)c(O)c1
inactive: [1] | [2] | [3] | [9] | [11] | [5] | [12]

C=CC(C)(CCC=C(C)C)OC(=O)C=Cc1ccccc1 (centres undefined)
active: [2] 4.97 µM | [3] 2.75 µM
inactive: [1] | [5] | [12]

CC(=O)CCC1=C(C)CCCC1(C)C
active: [3] 6.98 µM | [5] 19.6 µM
not listed: [6] | [8] | [10]
inactive: all other assays above

CCCCCCCC(=O)OCC
inactive: [1] | [2] | [3] | [9] | [11] | [5]

[Cl][Sc]([Cl])[Cl]
inactive: [1] | [8] | [3] | [9] | [4] | [12]

CC1=CCC2CC1C2(C)C (centres undefined)
inactive: [1] | [7] | [8] | [3] | [9] | [10] | [5]

C=CCNCC=C
inactive: [1] | [7] | [2] | [3] | [10] | [11] | [12]

CC(C)=CCCC(C)=CC#N
inactive: [1] | [7] | [2] | [3] | [11] | [5]

CC(=O)c1ccccc1O
inactive: [1] | [2] | [10] | [11] | [5]

O=C(Nc1ccccc1)c1cc(Cl)ccc1O
active: [2] 13 µM
not listed: [4] | [6] | [10]
inactive: all other assays above

CC1=NN(c2ccc(S(=O)(=O)O)cc2)C(=O)C1N=Nc1ccccc1 (centres undefined)
not listed: [1] | [10] | [11] | [12]
inactive: all other assays above

CC(C)c1cc(C(C)C)cc(C(C)C)c1
active: [11] 6.06 µM | [5] 0.399 µM
inactive: [6] | [8] | [2]

CCC(C)N (centres undefined)
inactive: [6] | [7] | [2] | [5]

CC1=CP(=O)(c2ccccc2)CC1 (centres undefined)
not listed: [1] | [2] | [7] | [10]
inactive: all other assays above

CCOC(=O)CC(=O)c1ccccc1
inactive: [6] | [2] | [3] | [4]

Cc1cc(C)n(CO)n1
inactive: [6] | [7] | [2] | [4] | [5]

CCC(=O)C1CC(C(C)C)CC=C1C (centres undefined)
active: [2] 58.3 µM | [3] 3.16 µM
inactive: [6] | [8] | [9] | [10] | [4] | [11]

CC(C)OC(=O)c1ccccc1
inactive: [6] | [7] | [8] | [9] | [10] | [4] | [11]

CC(C)(O)Cc1ccccc1
inactive: [6] | [7] | [8] | [3] | [10] | [4] | [12]

N#Cc1ccc(C2CCCc3cncn32)cc1 (centres undefined)
inactive: [6] | [7] | [2] | [3] | [9] | [4] | [11]

N#Cc1ccc(C(c2ccc(C#N)cc2)n2cncn2)cc1
inactive: [6] | [2] | [3] | [9] | [11] | [5]

CC(C)=NNC(N)=S
inactive: [6] | [7] | [3] | [4] | [11] | [5] | [12]

OCCCc1ccccc1
inactive: [6] | [8] | [2] | [9] | [10] | [11] | [5]

COc1cc(C)ccc1O
inactive: [6] | [8] | [2] | [10] | [11] | [5] | [12]

CC12CCC(CC1)C(C)(C)O2
inactive: [6] | [7] | [10] | [4] | [5]

CCC[Si](OC)(OC)OC
not listed: [1] | [2] | [10]
inactive: all other assays above

CC1=C(O)C(=O)C(C)O1 (centres undefined)
not listed: [1] | [2] | [3] | [12]
inactive: all other assays above

Cn1cccc1
not listed: [1] | [7] | [9] | [12]
inactive: all other assays above

CCN(CC)c1cccc(C)c1
inactive: [6] | [7] | [8] | [3] | [9] | [4] | [5]

CCOB(OCC)OCC
inactive: [6] | [7] | [8] | [2] | [5]

CCCCCC[C@@H](O)C/C=C\CCCCCCCC(=O)OCC(O)CO (some centres undefined)
active: [6] 27.7 µM | [2] 57.8 µM | [5] 85 µM
not listed: [1] | [3] | [4]
inactive: all other assays above

C[Si]1(C)O[Si](C)(C)O[Si](C)(C)O[Si](C)(C)O[Si](C)(C)O1
inactive: [6] | [2] | [3] | [4] | [11]
